# How the values were obtained:
# Format in all cases: functional
# [1] = system: Plasmodium falciparum; test: GSK_TCMDC: Inhibition of Plasmodium falciparum 3D7 in whole red blood cells, using parasite LDH activity as an index of growth. Test compounds present at 2uM
# [2] = system: Plasmodium falciparum; test: GSK_TCMDC: Inhibition of Plasmodium falciparum Dd2 in whole red blood cells, using parasite LDH activity as an index of growth. Test compounds present at 2uM
# [3] = system: HepG2; test: GSK_TCMDC: Percent inhibition of human HepG2 cell line. Test compounds present at 10uM.
SMILES,Inhibition [1] [%],Inhibition [2] [%],Inhibition [3] [%]
Cl.OC(c1ccccc1)C1CN(CCC2CC3CCC2C3)CCC1(O)c1ccccc1 (configuration not stated),97,99,0
COc1ccc(CNCc2cccc(-c3cccc(-c4nc5cccc(C)c5[nH]4)c3)c2)cc1.O=C(O)C(F)(F)F,100,60,31
CC(Cc1ccc(OCCCCOc2ccccc2)cc1)NCCc1ccc(Oc2ccccc2)cc1 (configuration not stated),89,95,99
Cc1cc(NCCc2ccccc2)nc(NC(=N)Nc2cccc(Cl)c2)n1,100,100,24
Cc1cccc2nc(-c3cccc(-c4cccc(NC(=O)C(C)CN5CCN(C)CC5)c4)c3)[nH]c12 (configuration not stated),99,99,17
Cc1noc(C)c1-c1cccc(CNCc2ccc(-c3ccc(-c4nc5ccccc5[nH]4)s3)cc2)c1.O=C(O)C(F)(F)F,100,79,41
O=C(Nc1ccc(-c2ccc(-c3nc4ccccc4[nH]3)s2)cc1)Nc1ccc(Cl)c(Cl)c1,100,99,89
CN1CCN(c2ccnc3ccc(NC(=O)Nc4ccc5c(c4)CCCC5=O)cc23)CC1,100,90,8
CCC(C)c1ccc(NC(=O)c2ccc(S(=O)(=O)Nc3ccc(OC)c(N4CCN(CC5CC5)CC4)c3)cc2)cc1.O=C(O)C(F)(F)F (configuration not stated),94,17,24
CC(C)(C)c1ccc(C(=O)NC2CCC(CCN3CCc4ccc(S(C)(=O)=O)cc4CC3)CC2)cc1C(F)(F)F (configuration not stated),88,11,54
CC1(C)Cc2c([nH]c3ccccc23)C(CCCCCCCCC2=NC(C)(C)Cc3c2[nH]c2ccccc32)=N1.Cl,99,88,100
C=Cc1sc(CNCCCNc2cc(=O)c3ccccc3[nH]2)c(C)c1Br,94,35,0
O=C(/C=C/c1ccc(Cl)c(Cl)c1)NCCCCCN1CCC(NC(=O)Nc2cccc(Cl)c2Cl)CC1,100,35,99
COc1ccc(CNC2CCN(C)CC2)cc1-c1ccc(OC)c(S(=O)(=O)NCc2ccccc2)c1.O=C(O)C(F)(F)F,99,95,10
CCC(C)CN1CCCN(c2ccc(NC(=O)c3cccs3)cc2)CC1.O=C(O)C(F)(F)F (configuration not stated),91,95,4
COc1cccc(Nc2nnc(SCC(=O)NNC(=O)c3ccccn3)s2)c1,99,95,52
CCOC(=O)c1c(C)noc1Nc1ccc(OC)cc1,99,0,0
O=C(Cc1ccccc1)NC1CCN(c2ccnc3cc(Cl)ccc23)C1.O=C(O)C(F)(F)F (configuration not stated),100,78,6
COc1ccc(Nc2ncc3c(-c4cccc(NC(=O)Cc5cccnc5)c4)c[nH]c3n2)cc1OC,98,85,27
Cc1ccccc1CNc1noc(-c2c(-c3ccccc3)noc2C)n1,94,70,0
Cc1c(S(=O)(=O)Nc2cccc(CCN3CCCCC3CCN3CCCC3)c2)sc2ccc(Cl)cc12 (configuration not stated),93,10,22
c1ccc(CN2CCC(NCc3cccc(-c4cncc5ccccc45)c3)CC2)cc1,92,11,29
COc1ccc(C2N=C(N)N=C(N)N2c2ccc(Cl)cc2)cc1OC.Cl (configuration not stated),85,4,4
Oc1ccc(-c2ccccc2)cc1CN1CCCCCC1,95,85,6
Cc1ccc2[nH]c3c(NCCCN(C)C)ncnc3c2c1,99,0,1
COc1ccc2nccc([C@@H](O)CN3CCC(NCc4nc5c(C#N)cccc5[nH]4)CC3)c2c1.O=C(O)C(=O)O,96,9,0
O=C(NCCCNc1nc2ccccc2[nH]1)c1cccc(OC(F)(F)F)c1,100,27,12
COc1cc(F)c2ncc(F)c([C@@H](O)CN3CCC(NCc4cc5c(cn4)OCCO5)CC3)c2c1.Cl,100,88,1
COCCN1CCN(Cc2ccc(-c3ccc(-c4nc5cc(F)ccc5[nH]4)cc3)cc2)CC1.O=C(O)C(F)(F)F,100,99,25

# Source: ChEMBL document CHEMBL1157539, “Thousands of chemical starting points for antimalarial lead identification” (Nature, 2010)
